Experimental findings from ChEMBL document CHEMBL1857833, “Screening and optimization of specific chemical series against human African Trypanosomiasis (HAT)” are described below.

Several values for one entry are separate records, joined by “and”; a condition that tells them apart may be missing. Equal values may be shown once. The whole screen tested about 4,400 compounds, of which about 390 (8.9%) showed an effect of 50% or more. For the sample, strong results were picked, then their nearest neighbours and some compounds at random.

For the test, the system named is Trypanosoma brucei. Put plainly: DNDI: Inhibition of Human African Trypanosomiasis, SBRI 427, in vitro at 2 ug.mL-1. It is filed as functional.
Regarding `CCOc1ccccc1-c1nc(CN(C)C(C)c2ccccc2)co1` (configuration not stated), the “% inhibition” value is 8% and 1%. On to `COc1ccc(OC)c(NCc2coc(-c3ccco3)n2)c1`, for which the “% inhibition” value was determined as -5%. As for `CCOc1ccc(-c2nc(CNC3CC(C)CC(C)(C)C3)co2)cc1` (configuration not stated), the “% inhibition” value turned out to be 99%.

Take `CCOc1ccccc1-c1nc(CN2CCN(C(=O)C3CCCO3)CC2)co1` (configuration not stated): the “% inhibition” value worked out at 8%.

With `COc1ccc(-c2nc(CNC(c3ccccc3)c3ccccc3)co2)cc1`, the “% inhibition” value turned out to be -28%.

Consider `O/N=C(\NCc1ccccn1)c1cccnc1Oc1ccc(F)cc1Cl`, for which the “% inhibition” value is listed as 20%. On to `CCC(CC)N/C(=N\O)c1ccc(Oc2c(F)c(F)cc(F)c2F)nc1`, for which the “% inhibition” value turned out to be 19%. In the case of `Cc1cc(C)cc(CN/C(=N\O)c2cccnc2Oc2ccc(Cl)cc2)c1` it was 31%. Turning to `FC(F)(F)c1ccc(CNCc2coc(-c3cccc4ccccc34)n2)cc1`, the “% inhibition” value stood at 3%.

With `CC(C)COc1ncccc1/C(=N/O)NC1CCc2ccccc21` (configuration not stated), the “% inhibition” value stood at -11%. For the molecule `CCC(C)(C)N/C(=N\O)c1ccc(Oc2cc(C)cc(C)c2)nc1`, the “% inhibition” value was found to be 95%.

Consider `CSCCN/C(=N\O)c1ccnc(Oc2ccc(F)c(Cl)c2)c1`, for which the “% inhibition” value is 5%. To `Cc1ccc(/C(=N/O)NCCC2CCCN2C)c(Oc2ccc3oc4ccccc4c3c2)n1` (configuration not stated) belongs 13%. As to `CC(C)c1ccc(Oc2ncccc2/C(=N/O)NC2CCc3ccccc32)cc1` (configuration not stated), the “% inhibition” value stood at 100%. Take `CN(CCc1ccccc1)Cc1coc(-c2ccc(Cl)cc2Cl)n1`: the “% inhibition” value is reported as 11%. In the case of `c1ccc(-c2nccn2Cc2coc(-c3cccc4ccccc34)n2)cc1` it was -1%. For the molecule `CN1CCCC1CCNCc1coc(-c2cccs2)n1` (configuration not stated), the “% inhibition” value worked out at -4%. In the case of `Cc1ccc(Oc2cc(/C(=N/O)N3CCN(c4ccc(F)cc4)CC3)ccn2)c2c1CCC2` it was 31%. In the case of `CSCCN/C(=N\O)c1ccc(C)nc1Oc1ccc2ccccc2c1`, the “% inhibition” value was 7%. Consider `CCOc1ccccc1-c1nc(CN2CCN(CC)CC2)co1`, for which the “% inhibition” value was found to be 16%. As to `Cc1ccc(Oc2nc(C)ccc2/C(=N/O)N2CCCCC2)c(C)c1`, the “% inhibition” value came out at 0%.

Consider `CCOc1ccc(Oc2cc(/C(N)=N/O)ccn2)cc1`, for which the “% inhibition” value is given as 7%.

For the molecule `CC1CCC(N/C(=N\O)c2ccc(Oc3ccc4ccccc4c3)nc2)CC1` (configuration not stated), the “% inhibition” value is recorded as -9%. On to `Cc1ccc(/C(=N/O)NCc2cc(F)cc(F)c2)c(OCc2cccc(F)c2)n1`, for which the “% inhibition” value turned out to be -12%. Consider `CCN(Cc1coc(-c2cccc3ccccc23)n1)C(C)C`, for which the “% inhibition” value came out at -1%. `CSc1ccc(Oc2nc(C)ccc2/C(=N/O)NC2CCC2)cc1`: the “% inhibition” value is reported as 3%. As for `Cc1ccc([C@@H](C)NCc2coc(-c3ccc(Cl)cc3Cl)n2)cc1`, the “% inhibition” value is recorded as 14%.

As for `Cc1ccc(/C(=N/O)NCC2CC2)c(Oc2ccc3ccccc3c2)n1`, the “% inhibition” value is given as 17%.

Consider `Cc1ccc(/C(=N/O)NC2CC(C)CC(C)(C)C2)c(OCC(C)C)n1` (configuration not stated), for which the “% inhibition” value turned out to be 97%. With `CCOc1ccccc1CN/C(=N\O)c1cccnc1Oc1ccc(CC)cc1`, the “% inhibition” value is recorded as 99%.

As for `Brc1ccccc1-c1nc(CNCCN2CCOCC2)co1`, the “% inhibition” value was 9%. Take `O/N=C(/c1ccc(Oc2cccc3c2CCCC3)nc1)N1CCOCC1`: the “% inhibition” value is 15%. For the molecule `CC(C)c1ccc(Oc2ncccc2/C(=N/O)NCC2CCCO2)cc1` (configuration not stated), the “% inhibition” value was determined as 98%. In the case of `COc1ccc(-c2nc(CNC3CCN(Cc4ccccc4)CC3)co2)cc1` it was 97%; in that of `COc1cccc(-c2nc(CN(C)CCc3ccccc3)co2)c1`, 1%; in that of `Cc1ccc(Oc2ncccc2/C(=N/O)NCC2CC2)c2c1CCC2`, 99%.

`CC1CCc2ccccc2N1/C(=N\O)c1cccnc1Oc1ccc(-n2cncn2)cc1` (configuration not stated): the “% inhibition” value was found to be 81%. In the case of `Clc1ccc(-c2nc(CNCCCN3CCOCC3)co2)c(Cl)c1`, the “% inhibition” value is 23%. Regarding `CCOc1ccccc1CN/C(=N\O)c1ccc(C)nc1Oc1ccc(F)cc1`, the “% inhibition” value is listed as 20%.

Regarding `COc1ccc(-c2nc(CN3CCC(N4CCCC4)CC3)co2)cc1`, the “% inhibition” value is -12%. In the case of `O/N=C(/c1cccnc1Oc1ccc(F)cc1Cl)N1CCCc2ccccc21` it was 100%; in that of `CCCCN(C)Cc1coc(-c2cccc3ccccc23)n1`, 16%; in that of `CC1CCN(/C(=N\O)c2ccnc(Oc3ccc(F)c(F)c3)c2)CC1`, 41%. In the case of `CC(NCc1coc(-c2ccc(Cl)cc2Cl)n1)C(C)(C)C` (configuration not stated) it was 55%; in that of `COCC(C)N/C(=N\O)c1cccnc1Oc1cccc(C(F)(F)F)c1` (configuration not stated), 1%.

On to `Cc1cc(C)cc(CN/C(=N\O)c2ccc(Oc3cccc(C)c3)nc2)c1`, for which the “% inhibition” value was 19%. Regarding `COc1ccc(Oc2ncccc2/C(=N/O)NCCSC)cc1`, the “% inhibition” value is recorded as 10%. For the molecule `CCc1ccc(Oc2ccc(/C(=N/O)NC3CC3)cn2)cc1`, the “% inhibition” value worked out at 8%. To `CN(CCc1ccccc1)Cc1coc(-c2ccccc2Cl)n1` belongs 17%; to `Cc1cccc(Oc2nc(C)ccc2/C(=N/O)NCC(C)(C)C)c1`, 100%; to `c1ccc(CNCc2coc(-c3cccc4ccccc34)n2)cc1`, 8%. For `Cc1ccc(-c2nc(CNC34C[C@H]5C[C@@H](C3)C[C@@H](C4)C5)co2)cc1`, the “% inhibition” value amounted to 90%. In the case of `COc1cc(CNCc2coc(-c3ccc(C)cc3)n2)cc(OC)c1OC`, the “% inhibition” value is 9%.

For `O/N=C(\NCc1cc(F)ccc1F)c1cccnc1Oc1ccc(Cl)cc1`, the “% inhibition” value is listed as 12%. To `CCOc1ccccc1-c1nc(CNC(CC)COC)co1` (configuration not stated) belongs 5%. For the molecule `COCCN/C(=N\O)c1cccnc1Oc1cccc(C)c1C`, the “% inhibition” value amounted to 0%. On to `COc1ccc(-c2nc(CNC(C)c3ccccc3)co2)cc1` (configuration not stated), for which the “% inhibition” value stood at 3%. With `CCCCNCc1coc(-c2ccccc2)n1`, the “% inhibition” value stood at 20%. On to `C[C@H]1C(NCc2coc(-c3cccc(F)c3)n2)C[C@@H]2C[C@H]1C2(C)C` (some centres not stated), for which the “% inhibition” value came to 99%. With `Cc1cc(C)cc(Oc2nc(C)ccc2/C(=N/O)Nc2ccc(C(C)C)cc2)c1`, the “% inhibition” value is given as 0%. In the case of `O/N=C(/c1cccnc1Oc1ccc(F)cc1Cl)N1CCCCCC1` it was 11%; in that of `Cc1ccc(/C(=N/O)NCCN2CCCC2)c(Oc2ccc(F)cc2)n1`, 91%; in that of `CCOC(=O)C1CCCCN1Cc1coc(-c2ccccc2Br)n1` (configuration not stated), -3%.

In the case of `Cc1ccccc1-c1nc(CN2CC(C)CC(C)C2)co1` (configuration not stated), the “% inhibition” value is 6%. `CCN(CC)c1cccc(Oc2ncccc2/C(=N/O)NCC2CC2)c1`: the “% inhibition” value is 6%. Consider `Cc1ccc(/C(=N/O)N2CCSCC2)c(Oc2ccc3ccccc3c2)n1`, for which the “% inhibition” value came to 12%. Turning to `Fc1ccc(-c2nc(CNCC(c3ccccc3)c3ccccc3)co2)cc1`, the “% inhibition” value came out at -33%.

Take `CC(C)C(C)NCc1coc(-c2ccc(O)cc2)n1` (configuration not stated): the “% inhibition” value is 33%.

For `O/N=C(/c1cccnc1OCc1cccc(F)c1)N1CCCc2ccccc21`, the “% inhibition” value was -2%. For `O/N=C(/c1ccc(Oc2cccc3ccccc23)nc1)N1CCCCCC1`, the “% inhibition” value is reported as 25%. In the case of `Cc1ccc(Oc2ccc(/C(=N/O)NCc3c(F)cccc3F)cn2)c(C)c1`, the “% inhibition” value is recorded as 16%. With `N/C(=N\O)c1cccnc1OCc1cccc(F)c1`, the “% inhibition” value was -4%. For `CSc1ccc(Oc2nc(C)ccc2/C(=N/O)NCc2ccco2)cc1`, the “% inhibition” value amounted to -3%. Take `Clc1ccc(-c2nc(CNCCCn3ccnc3)co2)c(Cl)c1`: the “% inhibition” value was found to be 86%. Consider `NCCc1cn(Cc2coc(-c3cccs3)n2)c2ccccc12`, for which the “% inhibition” value is listed as -15%. To `CCCCN(C)Cc1coc(-c2ccccc2)n1` belongs 6%; to `COc1ccc(-c2nc(CN3CCCCC3C)co2)cc1` (configuration not stated), 12%. Turning to `FC(F)(F)c1ccc(-c2nc(CNCc3ccccc3C(F)(F)F)co2)cc1`, the “% inhibition” value came out at 0%. As to `CCOc1ccc(-c2nc(CNC3CCCCCC3)co2)cc1`, the “% inhibition” value worked out at 20%.

For `Clc1ccc(-c2nc(CN3CCN(Cc4ccccc4)CC3)co2)c(Cl)c1`, the “% inhibition” value turned out to be 12%.

On to `CCN(CC)CCCNCc1coc(-c2cccc(C)c2)n1`, for which the “% inhibition” value is 95%. On to `Cc1ccc(/C(=N/O)NCCN2CCOCC2)c(OCc2ccccn2)n1`, for which the “% inhibition” value is given as 4%. With `COc1ccc(Oc2nc(C)ccc2/C(N)=N/O)cc1`, the “% inhibition” value is 9%. `Fc1ccccc1-c1nc(CNCc2cccc3ccccc23)co1`: the “% inhibition” value was found to be 24%.

Take `CC(C)c1ccc(Oc2ncccc2/C(=N/O)N2CCC=N2)cc1`: the “% inhibition” value was -4%. Consider `O/N=C(\NCc1c(F)cccc1F)c1cccnc1Oc1ccc(F)cc1`, for which the “% inhibition” value was 94%. With `CCOC(=O)C1CCCN(Cc2coc(-c3ccccc3Cl)n2)C1` (configuration not stated), the “% inhibition” value is on record as 4%. To `CCN(/C(=N\O)c1ccnc(Oc2ccc(F)c(F)c2)c1)C(C)C` belongs 43%; to `COCC(C)N/C(=N\O)c1cccnc1Oc1ccc(C)c2c1CCC2` (configuration not stated), 12%. With `Cc1ccc(/C(=N/O)N2C(C)CCC2C)c(OCc2ccccc2C)n1` (configuration not stated), the “% inhibition” value was found to be 21%.

Consider `COc1ccc(-c2nc(CNCc3ccc(C(C)(C)C)cc3)co2)cc1`, for which the “% inhibition” value is 4%.

Regarding `COc1ccc(Oc2ncccc2/C(=N/O)NC2CCc3ccccc32)cc1` (configuration not stated), the “% inhibition” value amounted to 97%. Take `Clc1ccccc1-c1nc(CNCc2ccco2)co1`: the “% inhibition” value was -7%. Consider `Cc1cccc(CNCc2coc(-c3ccc(O)cc3)n2)c1`, for which the “% inhibition” value is on record as -10%. In the case of `COCC(C)N/C(=N\O)c1cccnc1Oc1ccccc1OCc1ccccc1` (configuration not stated), the “% inhibition” value stood at -7%. To `CC1CCCN1Cc1coc(-c2cccc3ccccc23)n1` (configuration not stated) belongs 39%; to `Cc1ccc(Oc2ncccc2/C(=N/O)N2CCCC2)c2c1CCC2`, -1%. In the case of `CC(C)(C)CN/C(=N\O)c1cccnc1Oc1ccc(Cl)cc1`, the “% inhibition” value is listed as 99%.

Regarding `Cc1cccc(Oc2ccc(/C(=N/O)n3ccnc3)cn2)c1`, the “% inhibition” value was 15%.

For `CCN(CC)CCN(CC)Cc1coc(-c2cccs2)n1`, the “% inhibition” value is given as 1%. In the case of `CC(C)C(C)NCc1coc(-c2ccc(C(C)(C)C)cc2)n1` (configuration not stated) it was 72%. In the case of `Cc1ccc(/C(=N/O)NCc2ccccc2)c(Oc2ccc(F)c(F)c2)n1` it was 23%; in that of `CC(C)c1ccc(Oc2ncccc2/C(=N/O)NCc2ccncc2)cc1`, 1%. Consider `COc1ccc(OC)c(NCc2coc(-c3ccc(C)cc3)n2)c1`, for which the “% inhibition” value came out at 0%.

As for `COCC(C)NCc1coc(-c2ccccc2C)n1` (configuration not stated), the “% inhibition” value is 9%. To `Cc1ccc(Oc2nc(C)ccc2/C(=N/O)N2CCC3CCCCC3C2)c(C)c1` (configuration not stated) belongs 10%; to `CCc1ccc(Oc2ccc(/C(=N/O)N3CCOCC3)cn2)cc1`, 3%.
